Measurements: PubChem BioAssay (EPA / NIEHS)
Records with an inconclusive call do not appear. The source made the active and inactive calls. Rule for the calls, unless noted: active = hit-call score of the fitted dose curve at least 0.9, where 1 is the maximum; inconclusive = response in the unintended direction; inactive = score below 0.9.

How the values were obtained:
[1] = biological target: Oxysterols receptor LXR-alpha (Homo sapiens) (UniProt Q13133); experiment: ATG_LXRa_TRANS: Attagene TRANS-FACTORIAL HepG2 Assay for human Liver X Receptor alpha (LXRa) (AID 2282980); details: HepG2 Attagene TRANS reporter, LXRa transactivation
Chain of Oxysterols receptor LXR-alpha (Homo sapiens) (Q13133 whole entry, looked up, the tested form may be a part): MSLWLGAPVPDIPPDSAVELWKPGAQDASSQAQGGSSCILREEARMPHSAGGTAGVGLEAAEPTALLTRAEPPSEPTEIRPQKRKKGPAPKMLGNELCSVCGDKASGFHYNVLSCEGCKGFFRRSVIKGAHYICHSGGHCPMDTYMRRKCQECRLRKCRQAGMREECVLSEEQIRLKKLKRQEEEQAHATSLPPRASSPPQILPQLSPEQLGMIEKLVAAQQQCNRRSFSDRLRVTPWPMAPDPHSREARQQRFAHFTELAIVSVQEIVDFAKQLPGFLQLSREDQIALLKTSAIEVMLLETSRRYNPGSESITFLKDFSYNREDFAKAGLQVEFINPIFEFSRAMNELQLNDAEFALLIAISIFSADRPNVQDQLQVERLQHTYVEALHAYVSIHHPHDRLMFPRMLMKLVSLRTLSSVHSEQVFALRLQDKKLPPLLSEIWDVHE
How it was run: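 HepG2 cells transiently transfected with GAL4-UAS reporter units for chimeric NR-Gal4 proteins, exposed to chemicals for 24 h. Reporter mRNA quantified by RT-PCR and capillary electrophoresis; gain of signal fitted relative to DMSO.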

[2] = biological target: Oxysterols receptor LXR-beta (Homo sapiens) (UniProt P55055); experiment: ATG_LXRb_TRANS: Attagene TRANS-FACTORIAL HepG2 Assay for human Liver X Receptor beta (LXRb) (AID 2282981); details: HepG2 Attagene TRANS GAL4-LXRb reporter, mRNA
Chain of Oxysterols receptor LXR-beta (Homo sapiens) (P55055 whole entry, looked up, the tested form may be a part): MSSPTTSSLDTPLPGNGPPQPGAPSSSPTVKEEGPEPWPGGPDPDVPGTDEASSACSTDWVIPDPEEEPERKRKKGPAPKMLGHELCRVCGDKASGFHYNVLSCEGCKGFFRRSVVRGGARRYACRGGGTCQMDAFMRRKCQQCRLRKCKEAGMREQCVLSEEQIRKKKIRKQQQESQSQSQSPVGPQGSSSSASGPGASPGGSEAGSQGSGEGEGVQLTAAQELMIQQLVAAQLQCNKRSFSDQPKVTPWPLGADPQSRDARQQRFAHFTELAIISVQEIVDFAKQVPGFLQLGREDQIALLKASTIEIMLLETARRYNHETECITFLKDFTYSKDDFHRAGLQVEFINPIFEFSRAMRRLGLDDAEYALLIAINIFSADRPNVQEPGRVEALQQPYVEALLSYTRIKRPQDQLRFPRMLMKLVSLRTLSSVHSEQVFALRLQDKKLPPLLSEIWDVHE
How it was run: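 Measures induction of a Gal4-driven reporter transcript in HepG2 cells expressing an exogenous LXRb-Gal4 fusion. Cells are exposed to compound for 24 h before RNA isolation and RT-PCR with capillary electrophoresis detection.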

[3] = biological target: Hepatocyte nuclear factor 4-alpha (Homo sapiens) (UniProt P41235); experiment: ATG_HNF4a_TRANS: Attagene TRANS-FACTORIAL HepG2 Assay for human Hepatocyte Nuclear Factor 4 alpha (HNF4a) (AID 2282982); details: HepG2 HNF4a transactivation reporter, mRNA readout
Chain of Hepatocyte nuclear factor 4-alpha (Homo sapiens) (P41235 whole entry, looked up, the tested form may be a part): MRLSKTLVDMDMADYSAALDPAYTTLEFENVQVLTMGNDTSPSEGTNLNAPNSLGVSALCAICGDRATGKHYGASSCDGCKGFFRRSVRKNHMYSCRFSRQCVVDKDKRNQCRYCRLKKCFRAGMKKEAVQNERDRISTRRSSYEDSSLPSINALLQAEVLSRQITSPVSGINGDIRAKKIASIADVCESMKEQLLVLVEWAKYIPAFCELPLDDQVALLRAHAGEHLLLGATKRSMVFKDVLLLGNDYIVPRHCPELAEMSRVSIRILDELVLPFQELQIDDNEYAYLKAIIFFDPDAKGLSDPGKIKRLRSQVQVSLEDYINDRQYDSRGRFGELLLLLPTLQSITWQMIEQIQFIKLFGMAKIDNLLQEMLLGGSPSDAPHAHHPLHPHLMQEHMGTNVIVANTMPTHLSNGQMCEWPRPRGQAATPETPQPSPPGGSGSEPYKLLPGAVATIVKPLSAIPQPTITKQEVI
How it was run: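 In this trans-factorial format, a chimeric HNF4a-GAL4 fusion drives a GAL4-UAS reporter in transfected HepG2 liver cells. After 24 h treatment, reporter mRNA induction is measured by RT-PCR with capillary electrophoresis, relative to DMSO.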

[4] = ATG_M_06_TRANS: Attagene TRANS-FACTORIAL HepG2 Assay for M06 Transcription Factor (Internal Marker) (AID 2282983); details: HepG2 Attagene TRANS M06 internal marker reporter
How it was run: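 mRNA levels of a reporter transcript, quantified as FAM fluorescence on capillary electrophoresis, served as readout. HepG2 cells expressing exogenous GAL4-chimera reporter constructs were exposed for 24 h. Gain of signal over DMSO was evaluated.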

[5] = biological target: Nuclear receptor subfamily 4 group A member 2 (Homo sapiens) (UniProt P43354); experiment: ATG_NURR1_TRANS: Attagene TRANS-FACTORIAL HepG2 Assay for human Nuclear Receptor Related Protein 1 (NURR1) (AID 2282985); details: HepG2 Attagene TRANS reporter, mRNA readout
Chain of Nuclear receptor subfamily 4 group A member 2 (Homo sapiens) (P43354 whole entry, looked up, the tested form may be a part): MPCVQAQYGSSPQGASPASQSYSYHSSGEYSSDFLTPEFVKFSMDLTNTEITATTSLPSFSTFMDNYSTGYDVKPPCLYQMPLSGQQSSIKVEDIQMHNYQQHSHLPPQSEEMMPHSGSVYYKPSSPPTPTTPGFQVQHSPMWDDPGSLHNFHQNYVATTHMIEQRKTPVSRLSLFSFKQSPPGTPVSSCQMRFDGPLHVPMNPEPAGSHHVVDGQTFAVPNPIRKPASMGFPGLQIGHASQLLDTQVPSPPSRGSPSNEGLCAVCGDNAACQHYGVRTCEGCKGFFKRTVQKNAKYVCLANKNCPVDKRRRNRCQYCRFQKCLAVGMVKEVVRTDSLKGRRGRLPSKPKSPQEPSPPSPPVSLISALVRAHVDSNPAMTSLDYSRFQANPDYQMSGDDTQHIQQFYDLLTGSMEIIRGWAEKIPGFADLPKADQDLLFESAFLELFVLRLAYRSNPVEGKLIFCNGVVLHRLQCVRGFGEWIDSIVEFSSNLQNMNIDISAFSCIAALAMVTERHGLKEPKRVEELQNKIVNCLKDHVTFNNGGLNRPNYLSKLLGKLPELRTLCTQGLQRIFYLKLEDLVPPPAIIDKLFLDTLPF
How it was run: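 Chimeric NR-Gal4 fusion activity measured in HepG2 after 24 h treatment. Reporter transcripts detected by RT-PCR and capillary electrophoresis fluorescence; positive-direction curve fitting against DMSO.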

[6] = biological target: Transcriptional activator Myb (Homo sapiens) (UniProt P10242); experiment: ATG_Myb_CIS: Attagene CIS-FACTORIAL HepG2 Assay for human Myeloblastosis (Myb) Proto-Oncogene Transcription Factor (AID 2282986; active = hit-call score of the fitted dose curve at least 0.9, where 1 is the maximum; inactive = score below 0.9); details: HepG2 Attagene CIS-FACTORIAL Myb reporter transcription; actives raise or lower the signal
Chain of Transcriptional activator Myb (Homo sapiens) (P10242 whole entry, looked up): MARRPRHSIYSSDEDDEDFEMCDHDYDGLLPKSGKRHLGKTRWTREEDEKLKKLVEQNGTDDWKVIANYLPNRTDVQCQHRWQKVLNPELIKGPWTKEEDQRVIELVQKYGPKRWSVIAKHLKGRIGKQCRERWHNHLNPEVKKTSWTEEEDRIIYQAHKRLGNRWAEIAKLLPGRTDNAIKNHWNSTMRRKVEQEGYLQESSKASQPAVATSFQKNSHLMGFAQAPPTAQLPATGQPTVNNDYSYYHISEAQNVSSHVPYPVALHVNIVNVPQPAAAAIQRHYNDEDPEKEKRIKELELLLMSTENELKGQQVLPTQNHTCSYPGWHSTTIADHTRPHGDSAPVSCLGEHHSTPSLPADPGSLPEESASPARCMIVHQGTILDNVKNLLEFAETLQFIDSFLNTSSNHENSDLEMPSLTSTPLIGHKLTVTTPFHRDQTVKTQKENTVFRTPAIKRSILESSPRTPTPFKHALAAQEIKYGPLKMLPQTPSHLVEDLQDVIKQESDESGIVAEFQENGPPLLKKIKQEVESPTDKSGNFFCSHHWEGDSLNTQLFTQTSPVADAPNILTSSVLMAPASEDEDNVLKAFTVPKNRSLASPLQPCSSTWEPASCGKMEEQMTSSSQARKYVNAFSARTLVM
How it was run: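 In this HepG2 transient-transfection format, cis-regulated reporter mRNA is quantified 24 h post-dosing by RT-PCR with capillary electrophoresis, fitted bidirectionally to DMSO baseline.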

[7] = biological target: Nuclear respiratory factor 1 (Homo sapiens) (UniProt Q16656); experiment: ATG_NRF1_CIS: Attagene CIS-FACTORIAL HepG2 Assay for human Nuclear Respiratory Factor 1 (NRF1) Orphan Gene (AID 2282987; active = hit-call score of the fitted dose curve at least 0.9, where 1 is the maximum; inactive = score below 0.9); details: HepG2 NRF1 cis-element reporter, Attagene multiplex; actives raise or lower the signal
Chain of Nuclear respiratory factor 1 (Homo sapiens) (Q16656 whole entry, looked up): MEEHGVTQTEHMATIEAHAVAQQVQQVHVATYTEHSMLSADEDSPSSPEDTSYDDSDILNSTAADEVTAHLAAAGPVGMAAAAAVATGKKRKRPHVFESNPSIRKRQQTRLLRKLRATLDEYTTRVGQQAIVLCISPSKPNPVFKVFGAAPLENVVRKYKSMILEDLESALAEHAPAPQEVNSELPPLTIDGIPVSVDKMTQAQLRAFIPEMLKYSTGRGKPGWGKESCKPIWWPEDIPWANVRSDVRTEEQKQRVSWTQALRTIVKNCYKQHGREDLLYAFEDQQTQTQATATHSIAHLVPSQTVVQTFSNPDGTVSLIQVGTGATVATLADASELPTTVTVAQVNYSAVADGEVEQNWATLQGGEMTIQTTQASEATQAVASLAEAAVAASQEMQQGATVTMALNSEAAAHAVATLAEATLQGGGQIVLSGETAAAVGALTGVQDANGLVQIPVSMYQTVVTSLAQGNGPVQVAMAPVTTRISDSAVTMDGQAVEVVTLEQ
How it was run: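 Using DMSO as baseline, gain- or loss-of-signal was fitted for reporter mRNA levels in HepG2 cells transiently transfected with cis-regulated reporter units. Samples were taken 24 h after dosing and read by RT-PCR with capillary electrophoresis.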

[8] = biological target: Bile acid receptor (Homo sapiens) (UniProt Q96RI1); experiment: ATG_FXR_TRANS: Attagene TRANS-FACTORIAL HepG2 Assay for Farnesoid X Receptor (FXR) (AID 2282979); details: HepG2 Attagene TRANS FXR-GAL4 reporter transcription;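 note: hits raise reporter mRNA above DMSO so AC50 marks FXR activation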
Chain of Bile acid receptor (Homo sapiens) (Q96RI1 whole entry, looked up, the tested form may be a part): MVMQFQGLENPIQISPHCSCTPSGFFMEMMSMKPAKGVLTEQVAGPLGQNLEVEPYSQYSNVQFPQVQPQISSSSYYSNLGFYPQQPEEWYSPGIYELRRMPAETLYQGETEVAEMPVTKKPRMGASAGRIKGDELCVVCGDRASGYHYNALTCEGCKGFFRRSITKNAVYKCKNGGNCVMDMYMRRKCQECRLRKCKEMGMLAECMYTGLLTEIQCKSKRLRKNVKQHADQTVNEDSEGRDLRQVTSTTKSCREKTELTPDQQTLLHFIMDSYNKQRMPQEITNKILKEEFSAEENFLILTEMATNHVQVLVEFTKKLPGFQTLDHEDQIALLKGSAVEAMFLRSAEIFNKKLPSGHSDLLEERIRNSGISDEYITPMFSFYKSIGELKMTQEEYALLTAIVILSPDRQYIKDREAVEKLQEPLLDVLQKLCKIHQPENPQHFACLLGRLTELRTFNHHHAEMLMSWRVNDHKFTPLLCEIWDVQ
How it was run: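 HepG2 cells were transiently transfected with GAL4-UAS reporters driven by chimeric NR-Gal4 proteins and dosed for 24 h. Reporter mRNA was quantified by RT-PCR, fluorescent labelling, HpaI digestion and capillary electrophoresis, with gain of signal scored versus DMSO.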

[9] = ATG_M_32_TRANS: Attagene TRANS-FACTORIAL HepG2 Assay for M32 Transcription Factor (Internal Marker) (AID 2282984); details: HepG2 Attagene TRANS M32 internal marker reporter;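 note: transcript level of a background control reporter unit measured by RT-PCR and capillary electrophoresis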
How it was run: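 After 24 h dosing of transfected HepG2 cells, total RNA was reverse-transcribed, reporter sequences PCR-amplified, 6-FAM labelled by primer extension and HpaI-digested before capillary electrophoresis. Signal increase over DMSO was fitted.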

Measured: AC50

CC(C)C(C)(C)C(C)(C)C(C)(C)S
not listed: [8] | [9]
inactive: all other assays above

CC(=O)[C@H]1CC[C@H]2[C@@H]3CC=C4C[C@@H](O)CC[C@]4(C)[C@H]3CC[C@]12C
not listed: [1] | [2] | [6]
inactive: all other assays above

CCCC[n+]1ccccc1
not listed: [4] | [8]
inactive: all other assays above

CC(C)(Oc1ccc(CCNC(=O)c2ccc(Cl)cc2)cc1)C(=O)O
not listed: [1] | [5]
inactive: all other assays above

O=C1NC(=O)c2ccccc21
inactive: [8] | [1] | [4] | [6] | [7]

c1ccc2sc(SN(C3CCCCC3)C3CCCCC3)nc2c1
inactive: [8] | [1] | [3] | [6] | [7]

O=P(c1ccccc1)(c1ccccc1)c1ccccc1
not listed: [1] | [2] | [3]
inactive: all other assays above

CCCC(=O)C(C)=O
inactive: [8] | [4] | [6] | [7]

Cc1ccc(C=O)cc1
inactive: [8] | [2] | [5] | [6] | [7]

CCCCCCCCCCCCCC(=O)O
not listed: [1] | [2] | [6]
inactive: all other assays above

Cc1ccc(Nc2ccc(O)c3c2C(=O)c2ccccc2C3=O)cc1
inactive: [8] | [2] | [9] | [7]

C=CC(=O)NCOCC(C)C
inactive: [8] | [3] | [4] | [6] | [7]

CCCC/C=C\CCCCCCCCCC=O
inactive: [8] | [9] | [6] | [7]

CCN(CC)c1ccc2c(-c3ccccc3C(=O)O)c3ccc(=[N+](CC)CC)cc-3oc2c1
inactive: [8] | [9] | [6] | [7]

O=C1c2ccccc2C(=O)N1SC1CCCCC1
not listed: [1] | [4] | [6]
inactive: all other assays above

COC(=O)C1=C(C)NC(C)=C(C(=O)OCCN(C)Cc2ccccc2)C1c1cccc([N+](=O)[O-])c1 (configuration not stated)
active: [8] 637 nM | [5] 27.2 µM | [7] 6.96 µM
inactive: [9] | [6]

C=CCOC(=O)CCC1CCCCC1
not listed: [2] | [5]
inactive: all other assays above

O=C(OCc1ccccc1)C(=O)OCc1ccccc1
not listed: [5] | [8]
inactive: all other assays above

C=CC(C)(C)O
not listed: [1] | [2] | [5]
inactive: all other assays above

OCc1cccnc1
not listed: [1] | [2] | [4]
inactive: all other assays above

CCCCCCCCCCCCCCCCCC(=O)OCC(CC)CCCC (configuration not stated)
not listed: [8]
inactive: all other assays above

O=Cc1ccc(Cl)c([N+](=O)[O-])c1
active: [7] 170 µM
not listed: [6] | [8]
inactive: all other assays above

O=C(O)c1snc(Cl)c1Cl
not listed: [5] | [6] | [8]
inactive: all other assays above

Cc1ncc([N+](=O)[O-])n1C
inactive: [8] | [2] | [5] | [7]

CC(=O)Nc1ccc(C)cc1C
inactive: [8] | [3] | [9] | [6] | [7]

C=C(C)C1CCC(C)CC1O (configuration not stated)
not listed: [5] | [8]
inactive: all other assays above

CC(=O)c1c(C)cc(C(C)(C)C)cc1C
not listed: [5] | [8] | [9]
inactive: all other assays above

CN(CCOc1ccc(CC2SC(=O)NC2=O)cc1)c1ccccn1 (configuration not stated)
not listed: [1] | [3]
inactive: all other assays above

CC1=CC(=O)NS(=O)(=O)O1
not listed: [5] | [8] | [9]
inactive: all other assays above

CCCCCCCCCOC(C)=O
inactive: [8] | [9] | [5] | [6] | [7]

COc1ccc(OC)c(OC)c1
not listed: [1] | [5] | [9]
inactive: all other assays above

CCCCCCCCCCCCN
not listed: [2] | [8] | [9]
inactive: all other assays above

NC(=O)NC1NC(=O)NC1=O (configuration not stated)
not listed: [3] | [5] | [8]
inactive: all other assays above

CN1[C@@H]2CC(OC(=O)[C@H](CO)c3ccccc3)C[C@H]1[C@@H]1O[C@@H]12 (some centres not stated)
inactive: [1] | [2] | [4] | [9] | [6]

Cc1ccc(O)c(C(C)(C)C)c1
active: [6] 184 µM
inactive: [1] | [2] | [9] | [7]

OCCCCCO
not listed: [3] | [5] | [8]
inactive: all other assays above

Nc1ccc(S(=O)(=O)O)c(N)c1
inactive: [1] | [2] | [4] | [5] | [7]

CCCCCOC(=O)CCC
inactive: [1] | [2] | [9] | [6] | [7]

C=O
not listed: [2] | [4] | [8]
inactive: all other assays above

CC(C)(C)c1n[nH]c(=S)n(N)c1=O
inactive: [1] | [3] | [6] | [7]

CCCCC[Si](OCC)(OCC)OCC
inactive: [1] | [2] | [4] | [7]

C=CC(=O)OCCOCCOCC
inactive: [1] | [3] | [4] | [6] | [7]

CCn1c2ccccc2c2cc(N)ccc21
not listed: [2] | [3] | [8]
inactive: all other assays above

C=C(C)C(=O)O[C@H]1C[C@@H]2CC[C@@]1(C)C2(C)C
inactive: [2] | [5] | [6] | [7]
active: [1] 27.5 µM

CC(=O)[O][Al][O]C(C)=O
inactive: [1] | [4] | [5] | [6] | [7]

OCC(CO)(CO)COCC(CO)(CO)CO
not listed: [2] | [5] | [8]
inactive: all other assays above

C=C(C)[C@@H]1CCC2=CC(=O)C[C@@H](C)[C@]2(C)C1
not listed: [3] | [5] | [8]
inactive: all other assays above

CCCc1ccccc1O
inactive: [1] | [4] | [6] | [7]

CCCCCCCCCC=O
inactive: [1] | [4] | [6] | [7]

CSc1nc(NC2CC2)nc(NC(C)(C)C)n1
not listed: [3] | [5] | [8]
inactive: all other assays above

CC[Si](OC(C)=O)(OC(C)=O)OC(C)=O
inactive: [1] | [3] | [4] | [7]

CC(C)OP(=O)(CP(=O)(OC(C)C)OC(C)C)OC(C)C
inactive: [1] | [2] | [4] | [9] | [7]

OC1OC[C@@H](O)[C@H](O)[C@H]1O (some centres not stated)
not listed: [4] | [5] | [8]
inactive: all other assays above

C=C(C)C(=O)Nc1ccc(Cl)c(Cl)c1
active: [5] 69.8 µM
inactive: [1] | [2] | [4] | [6] | [7]

COC(C)CCO (configuration not stated)
inactive: [2] | [4] | [5] | [6] | [7]
active: [1] 27.7 µM

O=C[C@@H](O)[C@H](O)[C@H](O)CO
inactive: [1] | [4] | [9] | [6] | [7]
